Bioassay records (PubChem BioAssay)
HP1b chromo inh: HTS for Inhibitors of HP1-beta Chromodomain Interactions with Methylated Histone Tails | Chromobox protein homolog 1 (Homo sapiens), P83916 | AlphaScreen HP1-beta / biotin-H3K9me3 peptide binding | Potency, µM (series often up to 114 µM), usual class: inhibitors | 0.56% of 390,000 active | AID 540317, 2011; note: nearly all actives have a fitted effect of over 70% in size
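HP1-beta protein (50 nM final) preincubated 30 min at room temperature with biotinylated H3(1-18)K9me3 peptide (50 nM) in PBS pH 7.4, 0.01% Tween-20, then compound added for 30 min. AlphaScreen streptavidin donor/nickel chelate acceptor beads (10 ug/mL final), 30 min dark, luminescence read.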
G9a inh: qHTS Assay for Inhibitors of Histone Lysine Methyltransferase G9a | G9a H3K9 monomethylation, AlphaScreen, 2 h | Potency, µM (doses to about 102 µM), hits mostly inhibitors | 8.8% of 350,000 active | AID 504332, 2011; note: nearly all actives have a fitted effect of over 75% in size
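Signal arises when biotinylated H3K9 peptide, once monomethylated, bridges streptavidin donor and antibody-captured acceptor beads. Enzyme at 20 nM was preincubated 15 min with test compounds; peptide 500 nM and SAM 20 uM then reacted for 2 h.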
Sfp PPTase inh: qHTS Assay for Inhibitors of Bacillus subtilis Sfp phosphopantetheinyl transferase (PPTase); 4'-phosphopantetheinyl transferase ffp (Bacillus subtilis), Q9F4F7; Biochemical Sfp PPTase activity, qHTS; Potency, µM, actives largely listed as inhibitors; 3.5% of 310,000 active;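 note: the enzyme is Sfp with the accession as filed and its product quenches rhodamine fluorescence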
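Fluorescence-quenching assay with 15 nM Sfp, 5 uM rhodamine-CoA and 12.5 uM BHQ-2-labelled ybbR peptide in pH 7.6 Hepes/MgCl2 buffer. Enzyme was pre-incubated with compound for 15 min at room temperature. Rate was taken from the 30-min fluorescence change (525/598 nm).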
JMJD2A Tudor inh: qHTS Assay for Inhibitors of JMJD2A-Tudor Domain; Lysine-specific demethylase 4A (Homo sapiens), O75164; AlphaScreen JMJD2A-Tudor / H3K4me3 peptide binding; Potency, µM (doses to about 114 µM), usual class: inhibitors; 4.4% of 390,000 active; note: nearly all actives have a fitted effect of over 50% in size
BAZ2B inh: qHTS Assay for Inhibitors of BAZ2B. Bromodomain adjacent to zinc finger domain protein 2B (Homo sapiens), Q9UIF8. 4.4% of 360,000 active. AlphaScreen BAZ2B-H3K14Ac peptide displacement. AID 504333, 2011. Potency, µM (doses to about 114 µM), actives largely listed as inhibitors; note: nearly all actives have a fitted effect of over 60% in size
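AlphaScreen luminescence quantifies BAZ2B engagement of H3K14Ac peptide; the protein and biotinylated peptide are both at 50 nM final, buffer PBS pH 7.4 with 0.01% Tween-20, all steps at room temperature.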
PLK1 PBD block: qHTS for Inhibitors of PLK1-PDB (polo-like kinase 1 - polo-box domain): Primary Screen | Serine/threonine-protein kinase PLK1 (Homo sapiens), P53350 | Plk1 PBD binding of FITC phosphopeptide, fluorescence polarization | Potency, µM, hits mostly inhibitors | 2.8% of 360,000 active | AID 720504, 2013; note: series mostly up to about 57 µM; nearly all actives have a fitted effect of over 65% in size
A number is an active result; - = inactive; ? = inconclusive; . = no result shown; [ ] = remark or other dose. Compounds with a hit are over-represented: about 12% of the library has one in this group of screens. Calls come from the whole dose curve; as a rule, active = well fitted curve in the direction sought with a large enough effect; inconclusive = small, poorly fitted or top-dose-only effect, or another doubt; inactive = no such curve, though single readings can be large; an effect the other way counts as inactive or inconclusive.

SMILES | HP1b chromo inh | G9a inh | Sfp PPTase inh | JMJD2A Tudor inh | BAZ2B inh | PLK1 PBD block
N#Cc1c(N2CCCC2)ccc(Br)c1Cl | - | . | - | - | - | -
Cc1nc2ccccc2c(=O)n1/N=C/c1cc(Br)ccc1O | - | - | - | ? | - | -
Cc1cccc(N(Cc2cc3ccccc3[nH]c2=O)S(C)(=O)=O)c1 | - | - | 56µM | - | - | -
CCC(C)NC(=O)c1ccc2nc(-c3cccs3)c(-c3cccs3)nc2c1 (stereo not given) | - | . | . | - | . | .
COc1cccc(C2c3c(ncn(CCCN4CCOCC4)c3=N)Oc3ccc4ccccc4c32)c1 (stereo not given) | . | . | . | 28.2µM | . | .
CC(=O)Nc1ccn(C2OC(C(COC(C)=O)NC(=O)C(Cc3ccccc3)NC(=O)OC(C)(C)C)C(OC(C)=O)C2OC(C)=O)c(=O)n1 (stereo not given) | - | . | - | - | . | .
CCCCn1c(SCC(=O)c2ccc3c(c2)OCCO3)nnc1-c1ccco1 | - | ? | 50µM | - | - | -
Cc1ccc(C)c(N2CCN(Cc3csc(C)c3)CC2)c1 | - | ? | . | - | ? | .
Cc1ccc(C(O)c2ncc(-c3ccccc3)[nH]2)c(C)c1 (stereo not given) | . | . | . | . | . | -
O=C(c1ccc2nc(N3CCCCC3)sc2c1)N1CCN(c2ccccn2)CC1 | - | 56µM | - | - | - | -
O=C(NNc1c2ccccc2nc2ccccc12)c1ccccc1Cl | - | - | - | - | - | -
Cc1cc(/C=C2\SC(=S)NC2=O)c(C)n1C1CC1 | - | ? | - | 45µM | 45µM | -
O=C(O[C@@H]1Cc2c(O)cc(O)cc2OC1c1ccc(O)c(O)c1)c1cc(O)c(O)c(O)c1 (stereo not given in full) | . | . | 50µM | . | . | .
Cc1ccc(CSC2=Nc3ccccc3C3=NC(CCC(=O)NC4CCCCC4)C(=O)N23)cc1 (stereo not given) | - | - | . | - | - | .
O=C1c2ccccc2C(Nc2ccc3c(c2)OCCO3)N1Cc1ccc2c(c1)OCO2 (stereo not given) | - | ? | - | 39.8µM | 35.5µM | -
Cc1cc(NC(=O)C(C)SCC(=O)OCc2c(Cl)cccc2Cl)no1 (stereo not given) | - | - | - | - | - | -
CN(Cc1ccco1)c1ccnc(-c2cccc(NS(C)(=O)=O)c2)n1 | . | . | - | . | . | .
Cc1ccccc1OCC(O)CN1CCN(CCN2C(=O)c3cccc4cccc(c34)C2=O)CC1 (stereo not given) | - | 79.4µM | - | ? | ? | -
CO[C@H]1COC(=O)C/C=C\[C@H](C)[C@@H](OC)COC(=O)[C@@H](C)NC(=O)C/C=C\[C@@H]1C | . | . | - | . | . | .
COc1cccc(Cn2c(=O)c(-c3ccc(Cl)cc3)nc3cncnc32)c1 | . | -[0.501 µM] | - | . | . | .
O=C1ON=C(c2ccccc2[N+](=O)[O-])/C1=C/c1cccc([N+](=O)[O-])c1O | - | 1µM | . | ? | - | ?
O=C1/C(=C/c2cccnc2)SC(=S)N1CCc1ccccc1 | - | . | - | - | 10µM | -
O=C1COc2ccc(N3C(=O)C=CC3=O)cc2N1 | . | 1.4µM | 4µM | . | 100µM | .
CCN=C1S/C(=C\c2cn(CC(=O)NCc3ccco3)c3ccccc23)C(=O)N1CC | - | - | ? | - | - | -
S=c1[nH]nc(CN2CCCC2)n1Cc1ccccc1 | - | 50µM | - | 3.5µM | - | -
SMILES | HP1b chromo inh | G9a inh | Sfp PPTase inh | JMJD2A Tudor inh | BAZ2B inh | PLK1 PBD block
COc1ccc(N2CSC3=C(C#N)C(c4cc(OC)ccc4OC)CC(=O)N3C2)c(OC)c1 (stereo not given) | 16µM | 2.2µM | 3.2µM | 22µM | 45µM | 3.8µM
c1ccc(CNc2nc(NCc3ccco3)nc(N3CCOCC3)n2)cc1 | - | . | - | ? | ? | 30µM
Cc1cccc(CN2C(=O)c3ccccc3Sc3ccc(C(=O)NCCCN4CCOCC4)cc32)c1 | - | - | - | - | ? | -
Cc1ccc2[nH]c(=O)c(CN(c3cccc(C)c3C)S(=O)(=O)c3ccccc3)cc2c1 | - | - | - | - | - | -
Cc1ccc(-c2c(=O)n(O)c3ccccc3[n+]2[O-])cc1 | - | 50.1µM | - | ? | - | -
C#CCOCCOCCOCCNc1nc(N2CCN(C(=O)[C@H](Cc3ccc(O)cc3)n3cc(CCO)nn3)CC2)nc(N2CCN(C(=O)[C@H](Cc3ccc(O)cc3)n3cc(CCO)nn3)CC2)n1 | . | 35µM | - | . | ? | .
O=c1c2ccccc2nc(N/N=C/c2c(O)ccc3ccccc23)n1O | - | ? | 40µM | 50µM | 28µM | 30µM
C=CCn1c(-c2ccccn2)n[nH]c1=S | . | . | . | . | . | -
COc1ccc(NC(=O)COC(=O)C2CC2)c(OC)c1 | - | -[2.33 µM] | . | - | - | -
CN(C)c1ccc(/C=N/n2c(-c3ccccc3Br)n[nH]c2=S)cc1 | - | 0.708µM | 56.2µM | 14.1µM | ? | -
c1ccc(-c2noc(-c3cccc4ccccc34)n2)nc1 | - | - | - | - | - | -
O=C(O)c1ccc(N=NN2CCCCC2)cc1 | - | 35µM | - | - | ? | -
Clc1ccc(-c2csc3ncnc(NCCN4CCOCC4)c23)cc1 | - | - | - | - | - | -
CCCOC(=O)c1c(-c2ccc(OC)cc2)oc2ccc(-c3ccc(OC)nc3)cc12 | - | ? | - | - | - | 38µM
CCCc1nnc(NC(=O)Cn2c(=O)oc3cc(Br)ccc32)s1 | - | 28.2µM | ? | - | - | -
Brc1ccc(OCc2nnnn2-c2ccccc2)cc1 | - | - | - | - | - | -
O=c1oc2ccccc2cc1-c1nc(-c2cccs2)no1 | - | - | . | - | - | .
COc1ccc(-n2cc(CNCC3CCOCC3)c(-c3cccc(F)c3)n2)cc1 | - | - | - | - | - | -
Cc1ccc(S(=O)(=O)Cn2nnnc2C(C(C)C)N2CCC(O)CC2)cc1 (stereo not given) | - | - | - | - | - | -
O=C(CCc1nnc2ccc(NCc3ccco3)nn12)N1CCN(c2ccccc2)CC1 | - | - | - | 40µM | 50µM | 19µM
COc1cc(C(=S)N2CCCC2)cc(Cl)c1OCC(=O)Nc1ccc(C)cc1C | ? | 7.9µM | ? | ? | ? | 8.4µM
CS(=O)(=O)N1CCC2(CC1)CN(Cc1ccc(C#N)cc1)C2 | . | -[12.7 µM] | - | . | . | .
CCN1CCN(c2nc(Nc3ccc(NC(C)=O)cc3)nc(Nc3ccc(NC(C)=O)cc3)n2)CC1 | - | ? | - | - | - | -
O=C(/C=C/c1ccncc1)c1cc(Cl)ccc1O | ? | 22.4µM | - | 35.5µM | 44.7µM | -
CC(C)OCCCN1C(=O)c2[nH]nc(-c3ccccc3O)c2C1c1ccccc1F (stereo not given) | - | - | . | - | - | .
COc1ccc(S(=O)(=O)N2CCCCC2)cc1NC(=O)Cn1cnc2c1c(=O)n(C)c(=O)n2C | - | . | . | - | . | -
